Sampled rows, rich in hits. Any-hit rate of the full collection: about 4.6%.
proKLK7 act: proKLK7 zymogen activators, primary screen, biochemical, fluorescence intensity; Kallikrein-7 (Homo sapiens), P49862; purified proKLK7, EDANS-DABCYL substrate fluorescence; 100% is mature enzyme control, 0% vehicle; activation, % at 7 µM; actives 0.9% (n = 370,000); AID 652039, 2013;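 active = activation above the mean of all tested compounds plus 3 SD, computed per campaign excluding outliers beyond control limits, cut at about 13% in these data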
ADAM17 inh: ADAM17 inhibitors, primary screen, biochemical, QFRET. Disintegrin and metalloproteinase domain-containing protein 17 (Homo sapiens), P78536. recombinant ADAM17, EDANS/DABCYL FRET peptide cleavage. inhibition, % at 6.95 µM. actives 0.83% (n = 370,000);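 active = inhibition above the mean of compounds lying between control limits plus 3 SD, set per campaign, cut at about 8.5% in these data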
Target sequence (P78536 215-824 limits assumed): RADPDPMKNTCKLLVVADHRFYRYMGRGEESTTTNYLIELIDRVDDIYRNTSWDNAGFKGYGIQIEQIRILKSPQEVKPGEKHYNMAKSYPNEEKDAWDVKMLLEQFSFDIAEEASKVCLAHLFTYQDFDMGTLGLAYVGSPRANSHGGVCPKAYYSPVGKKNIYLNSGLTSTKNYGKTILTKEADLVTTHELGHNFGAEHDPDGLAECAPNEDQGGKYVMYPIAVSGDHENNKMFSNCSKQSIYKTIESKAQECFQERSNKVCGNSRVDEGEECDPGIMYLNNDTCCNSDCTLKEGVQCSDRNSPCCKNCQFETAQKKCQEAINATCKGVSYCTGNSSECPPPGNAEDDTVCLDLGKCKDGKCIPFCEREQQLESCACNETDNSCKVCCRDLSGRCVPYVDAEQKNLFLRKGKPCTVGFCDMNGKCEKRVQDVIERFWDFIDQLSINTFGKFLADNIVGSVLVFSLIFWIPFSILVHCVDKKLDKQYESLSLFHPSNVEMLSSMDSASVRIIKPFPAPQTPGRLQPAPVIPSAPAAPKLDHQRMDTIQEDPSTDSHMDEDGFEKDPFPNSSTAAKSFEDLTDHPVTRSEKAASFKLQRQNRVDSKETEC
FAS TE block: FAS thioesterase domain inhibitors, primary screen, biochemical, fluorescence intensity, uHTS; AID 602261, 2012; recombinant FAS-TE, OMFH fluorogenic substrate, fluorescence endpoint; actives 0.67% (n = 360,000); inhibition, % at 15 µM; Fatty acid synthase (Homo sapiens), P49327;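 active = compounds whose normalised, plate-corrected inhibition of enzyme fluorescence in the single-dose primary screen is 50% or more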
ADAM10 inh: human ADAM10 inhibitors, primary screen, biochemical, QFRET, HTS; recombinant ADAM10, EDANS/DABCYL FRET peptide cleavage, 3 h; inhibition, % at 7 µM; Disintegrin and metalloproteinase domain-containing protein 10 (Homo sapiens), O14672; actives 0.62% (n = 370,000);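 active = inhibition above a per-campaign cutoff equal to the mean of compounds falling between control-based bounds plus 3 SD, cut at about 20% in these data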
NR3A LBD binder: binders of NR3A ligand-binding domain, primary screen, biophysical, differential scanning fluorimetry, uHTS | Glutamate receptor ionotropic, NMDA 3A (GRIN3A) ligand-binding domain | NR3A LBD differential scanning fluorimetry, Tm shift; 0% = protein alone, 100% = glycine-bound protein | Tm shift relative to glycine control, % at 25 µM | actives 2.5% (n = 340,000);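 active = melting temperature shift of at least 10% of the positive control shift, at one fixed dose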
proKLK7 act conf: proKLK7 zymogen activators, confirmation, biochemical, fluorescence intensity, triplicate. shares compounds with proKLK7 act. purified proKLK7, EDANS-DABCYL substrate fluorescence; scaled: vehicle 0, mature enzyme 100. actives 68% (n = 3,200). activation, % at 7 µM;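 active = activation, as change over the incubation, above the mean of all tested compounds plus 3 SD, cut at about 13% in these data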
EDANS interfere: EDANS-DABCYL substrate optical interference, artefact control for kallikrein-7 zymogen activator project, biochemical, fluorescence intensity, high throughput. no enzyme, 4 h; solvent 0%, active enzyme control 100%. actives 80% (n = 3,200). shares compounds with proKLK7 act. activation, % at 7 µM;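 active = activation above the all-compound mean plus 3 SD, ignoring values outside control-based bounds, cut at about 4.8% in these data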;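 note: value is the 4 h activation minus the activation read at time zero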
Hits are given with their value.

Cc1c(O)ccc2c3c(c(=O)oc12)CCC(C)C3 (stereo unspecified) was read as proKLK7 act 39.4, ADAM17 inh inactive, FAS TE block inactive, ADAM10 inh inactive, NR3A LBD binder inactive, proKLK7 act conf 63.0 and EDANS interfere 83.8.
`CCOC(=O)CCCNC(=O)COC(=O)c1cc2ccccc2cc1O` gave proKLK7 act 25, ADAM17 inh inactive, FAS TE block inactive, ADAM10 inh inactive, NR3A LBD binder inactive, proKLK7 act conf 19 and EDANS interfere 19.
Screening CC(=O)OC12CCCN(C1)/C(=C/c1cccc(N(C)C)c1)C2 (stereo unspecified) returned proKLK7 act inactive, ADAM17 inh inactive and ADAM10 inh inactive.
`CCN(CC)CCNc1cc(C)c(C#N)c2nc3ccccc3n12` gave proKLK7 act 132, ADAM17 inh inactive, FAS TE block inactive, ADAM10 inh inactive, NR3A LBD binder inactive, proKLK7 act conf inactive and EDANS interfere 5.4.
For Cc1nnc(NC(=O)c2ccc(N3CCCC3=O)cc2)s1 the results were proKLK7 act inactive, ADAM17 inh inactive, FAS TE block inactive, ADAM10 inh inactive and NR3A LBD binder inactive.
Screening CC(C)CN1C(=O)C[C@@]2(C(=O)N(C)c3ccc(NC(=O)C(C)(C)C)cc32)C1c1ccccc1 (stereo partly specified) returned proKLK7 act inactive, ADAM17 inh inactive and ADAM10 inh inactive.
Screening CC(=O)Nc1ccc(S(=O)(=O)Nc2nc3ccccc3nc2Nc2ccc(N)cc2)cc1 returned proKLK7 act inactive, ADAM17 inh inactive, FAS TE block inactive, ADAM10 inh inactive and NR3A LBD binder inactive.
For N#CC(C#N)=Cc1c[nH]c(=O)c(C#N)c1Nc1ccccc1 the results were proKLK7 act 62, ADAM17 inh inactive, FAS TE block inactive, ADAM10 inh inactive, NR3A LBD binder inactive, proKLK7 act conf 63 and EDANS interfere 62.
CCN(CC)S(=O)(=O)c1ccc2c(c1)c(=O)c(C(=O)NCCCN(C)c1ccccc1)cn2C was read as proKLK7 act inactive, ADAM17 inh inactive, FAS TE block inactive, ADAM10 inh inactive and NR3A LBD binder inactive.
Screening COC(=O)[C@]12C[C@H](CC(=O)NCc3ccccc3)C(=O)N(Cc3ccccc3)C1=C[C@H](C(C)C)O[C@@H]2C1CC1 returned proKLK7 act inactive, ADAM17 inh inactive and ADAM10 inh inactive.
CC(C)CNC(=O)OCc1cn(Cc2ccccc2Cl)nn1 was read as proKLK7 act inactive, ADAM17 inh inactive and ADAM10 inh inactive.
Screening COc1cc2c(cc1OC)C(C)=NCC2 returned proKLK7 act 115, ADAM17 inh inactive, FAS TE block inactive, ADAM10 inh inactive, NR3A LBD binder inactive, proKLK7 act conf 62 and EDANS interfere 77.
CCC(CC)COC(=O)C1=C(C)NC(=O)NC1c1cc(OC)ccc1OC (stereo unspecified) was read as proKLK7 act 52, ADAM17 inh inactive, FAS TE block inactive, ADAM10 inh inactive, NR3A LBD binder inactive, proKLK7 act conf inactive and EDANS interfere inactive.
`CN(C)C(=O)c1cccc(-c2cnc3cccnn23)c1` gave proKLK7 act 45.1, ADAM17 inh inactive, FAS TE block inactive, ADAM10 inh inactive, proKLK7 act conf 59.5 and EDANS interfere 59.2.
Screening Cc1ccccc1NC(=O)OC1CCC12CCCCC2 (stereo unspecified) returned proKLK7 act inactive, ADAM17 inh inactive and ADAM10 inh inactive.
COc1ccc(-c2cc(C(=O)OCC(=O)N3CCOCC3)c3ccccc3n2)cc1 was read as proKLK7 act 59, ADAM17 inh inactive, FAS TE block inactive, ADAM10 inh inactive, NR3A LBD binder inactive, proKLK7 act conf 144 and EDANS interfere 141.
CC1(C)Cc2ccccc2-c2nc(NCCCO)n(-c3ccccc3)c(=O)c21 was read as proKLK7 act 15, ADAM17 inh inactive, FAS TE block inactive, ADAM10 inh inactive, NR3A LBD binder inactive, proKLK7 act conf inactive and EDANS interfere inactive.
Screening O=C(CSc1nnc(-c2cnccn2)n1-c1ccccc1)c1ccccc1Br returned proKLK7 act inactive, ADAM17 inh inactive and ADAM10 inh inactive.
For Cc1onc(-c2ccccc2)c1C(=O)NN=Cc1cc(Cl)cc(Cl)c1O the results were proKLK7 act inactive, ADAM17 inh inactive and ADAM10 inh inactive.
Screening Cc1ccc2cc3cc(C(=O)NCCCN4CC(C)CC(C)C4)oc3nc2c1 (stereo unspecified) returned proKLK7 act 30.2, ADAM17 inh inactive, FAS TE block inactive, ADAM10 inh inactive, NR3A LBD binder inactive, proKLK7 act conf inactive and EDANS interfere inactive.
O=C(NCc1ccccc1)c1ccc(-c2ccc(F)c(F)c2)c2ccoc12 was read as proKLK7 act inactive, ADAM17 inh inactive, FAS TE block inactive and ADAM10 inh inactive.
Screening Cc1ccc(C2C3=C(CC(C)(C)CC3=O)N(CCN3CCOCC3)C3=C2C(=O)CC(C)(C)C3)cc1 returned proKLK7 act 17, ADAM17 inh inactive, FAS TE block inactive, ADAM10 inh inactive, NR3A LBD binder inactive, proKLK7 act conf inactive and EDANS interfere 10.
`Cc1ccc([N+](=O)[O-])c(OCCCN2CCC(Cc3ccccc3)CC2)c1` gave proKLK7 act inactive, ADAM17 inh inactive, FAS TE block inactive, ADAM10 inh inactive and NR3A LBD binder inactive.
For COc1ccc(NS(=O)(=O)c2cc(NC(=O)c3ccc(F)cc3)ccc2OC)cc1 the results were proKLK7 act inactive, ADAM17 inh inactive, FAS TE block inactive, ADAM10 inh inactive and NR3A LBD binder inactive.
`Cc1cc(C)nc(NC(=O)c2csnn2)c1` gave proKLK7 act inactive, ADAM17 inh inactive, FAS TE block inactive, ADAM10 inh inactive and NR3A LBD binder inactive.
Screening OCc1ccc(-c2cncc3nccn23)cc1 returned proKLK7 act 23, ADAM17 inh inactive, FAS TE block inactive, ADAM10 inh inactive, proKLK7 act conf 27 and EDANS interfere 27.
Screening CC(=O)N1CCc2cc(Br)c(S(=O)(=O)NCc3ccc(Cl)cc3)cc21 returned proKLK7 act inactive, ADAM17 inh inactive and ADAM10 inh inactive.
Screening COC(=O)c1ccc(C(=O)OC)c(NC(=O)Oc2ccccc2)c1 returned proKLK7 act 38.3, ADAM17 inh inactive, FAS TE block inactive, ADAM10 inh inactive, NR3A LBD binder inactive, proKLK7 act conf 74.9 and EDANS interfere 75.0.

Bioassay records: PubChem, several laboratories
